PubChem BioAssay (Tox21)
Records with an inconclusive call do not appear. Active and inactive are the calls of the source. Unless noted, the call rests on the fitted dose curve.

Key:
[1] = Nuclear factor erythroid 2-related factor 2/antioxidant responsive element (Nrf2/ARE) small molecule agonists: qHTS cell viability counter screen in human keratinocytes (AID 1919968; active means well fitted curve in the direction sought with a large enough effect in the repeat runs; an effect the other way counts as inactive or inconclusive; further: nearly all actives have a fitted effect of over 55% in size)
Method in brief: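 KeratinoSens cells (HaCaT keratinocytes stably carrying an ARE-luciferase reporter) were seeded at 1,500 cells/well and rested 5 h at 37 C/5% CO2. They were then exposed to compounds in DMSO for 23 h. Viability was read by CellTiter-Fluor fluorescence after 1 h.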

[2] = Nuclear factor erythroid 2-related factor 2/antioxidant responsive element (Nrf2/ARE) small molecule agonists: luciferase reporter gene qHTS assay in human keratinocytes (AID 1919969); further: nearly all actives have a fitted effect of over 35% in size
[3] = target: Gonadotropin-releasing hormone receptor (Homo sapiens) (UniProt P30968); assay: Human gonadotropin-releasing hormone receptor (GnRHR) small molecule agonists, calcium flux assay in GnRHR-HEK293 cells (AID 1920063); further: nearly all actives have a fitted effect of over 35% in size
Method in brief: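 HEK293 cells stably expressing human GnRHR were plated 18 h at 37 °C, loaded with calcium dye 1 h at 37 °C, then given compound in agonist mode; fluorescence (Ex/Em 480/540) read kinetically for 3 min at 1 s intervals.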

[4] = target: KiSS-1 receptor (Homo sapiens) (UniProt Q969F8); assay: Human kisspeptin (KISS1R) small molecule agonists, calcium flux assay in KISS1R-HEK293 cells (AID 1920064; active means well fitted curve in the direction sought with a large enough effect in the repeat runs; an effect the other way counts as inactive or inconclusive)
Method in brief: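 HEK293 cells stably expressing human KISS1R were plated 18 h at 37 °C, loaded with calcium dye for 1 h at 37 °C, then given compound by pin tool. Fluorescence (Ex/Em 480/540) was read kinetically for 3 min.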

[5] = G protein-coupled receptor (GPCR) small molecule agonists, calcium flux assay: HEK293 wild type cell line counter screen (AID 1920065)
Method in brief: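 Cells were plated and cultured 18 h at 37 C/5% CO2, then loaded with calcium dye for 1 h at 37 C. Compounds in DMSO were pin-transferred in agonist mode, and fluorescence (Ex/Em 480/540) was read kinetically for 3 min at 1 s intervals.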

[6] = p53 small molecule agonists, cell-based qHTS assay with human liver microsomes: qHTS cell viability counter screen (AID 1963579); further: nearly all actives have a fitted effect of over 45% in size
Method in brief: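 Cells carrying the p53 response-element beta-lactamase reporter are treated for 16 h at 37 C with test compounds in the presence of human liver microsomes and NADPH (both 0.5 mg/mL final); ATP-based CellTiter-Glo luminescence then reports viability.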

[7] = p53 small molecule agonists, cell-based qHTS assay: qHTS cell viability counter screen (AID 1963581); further: nearly all actives have a fitted effect of over 45% in size
Method in brief: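 p53RE-bla HCT-116 cells were exposed to compounds for 16 h at 37 C; after the beta-lactamase FRET read in the same wells, CellTiter-Glo was added and luminescence (intracellular ATP) read after 30 min at room temperature.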

[8] = p53 small molecule agonists, cell-based qHTS assay (AID 1963582; active means well fitted activation curve with a large enough effect in the signal ratio in the repeat runs, not every such curve was filed as active; the % refers to the signal ratio)
Method in brief: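 p53RE-bla beta-lactamase reporter cells rested 5 h at 37 C/5% CO2, then received compounds in DMSO by pin transfer and were incubated 16 h at 37 C. LiveBLAzer B/G FRET substrate was loaded for 2 h at room temperature before fluorescence reading.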

[9] = target: 5-hydroxytryptamine receptor 2A (Homo sapiens) (UniProt P28223); assay: 5-hydroxytryptamine receptor 2A (HTR2A) small molecule antagonists, cell-based qHTS assay (AID 1963586); further: nearly all actives have a fitted effect of over 45% in size
Method in brief: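 Antagonist-mode intracellular calcium assay: DOI (4 nM) added after 5 min compound pre-incubation at room temperature to dye-loaded HTR2A-CHO cells. Fluorescence followed for 3 min, sampled every second.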

[10] = target: 5-hydroxytryptamine receptor 2A (Homo sapiens) (UniProt P28223); assay: 5-hydroxytryptamine receptor 2A (HTR2A) small molecule agonists, cell-based qHTS assay (AID 1963587); further: nearly all actives have a fitted effect of over 30% in size
Method in brief: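 CHO cells stably expressing human HTR2A, plated 18 h, loaded with calcium dye 1 h at 37 C. Agonist mode: compounds added and intracellular calcium fluorescence recorded kinetically for 2 min at 1 sec intervals.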

[11] = target: Muscarinic acetylcholine receptor M1 (Homo sapiens) (UniProt P11229); assay: Cholinergic receptor muscarinic 1 (CHRM1) small molecule antagonists, cell-based qHTS assay (AID 1963588); further: nearly all actives have a fitted effect of over 40% in size
Method in brief: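 CHRM1-CHO calcium-flux assay, antagonist mode. Cells were seeded 18 h, dye-loaded 1 h at 37 C and given compound for 5 min at RT, then acetylcholine was added at 50nM. FDSS fluorescence was read 3 min; 15 concentrations, three runs.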

[12] = target: Muscarinic acetylcholine receptor M1 (Homo sapiens) (UniProt P11229); assay: Cholinergic receptor muscarinic 1 (CHRM1) small molecule agonists, cell-based qHTS assay (AID 1963589); further: nearly all actives have a fitted effect of over 35% in size
Method in brief: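 CHO cells stably expressing human CHRM1, seeded 18 h at 37 C/5% CO2, dye-loaded 1 h at 37 C, then given compound in agonist mode; intracellular calcium fluorescence read kinetically at 1 s intervals. Fifteen concentrations, three independent runs.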

[13] = cAMP Responsive Elements (CRE) small molecule agonists, cell-based qHTS assay (AID 1963590)
Method in brief: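 CRE-bla HEK 293T cells in DMEM with 10% dialyzed FBS, NEAA, pyruvate and 25 mM HEPES were plated 18 h at 37 C/5% CO2, then exposed to compounds in DMSO for 3 h before LiveBLAzer B/G FRET substrate addition.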

[14] = cAMP Responsive Elements (CRE) small molecule antagonists, cell-based qHTS assay (AID 1963591; active means well fitted inhibition curve with a large enough effect in the signal ratio in the repeat runs, not every such curve was filed as active; the % refers to the signal ratio)
Method in brief: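 CRE-bla HEK293T cells were plated 18 h at 37 °C/5% CO2, pinned with compound in DMSO, then stimulated with NKH477 at 0.25 uM final for 3 h. LiveBLAzer B/G FRET substrate was added and plates incubated 2 h at room temperature.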

[15] = target: Beta-2 adrenergic receptor (Homo sapiens) (UniProt P07550); assay: Adrenergic beta2 receptor (ADRB2) small molecule antagonists, cell-based qHTS assay (AID 1963592); further: series mostly up to about 92 µM; nearly all actives have a fitted effect of over 50% in size
Method in brief: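 Cells (CHO, stable ADRB2 overexpression) incubated 18-20hr at 37C; compounds added from DMSO; agonist mix (1nM isoproterenol, 100uM IBMX, 25uM Ro-20-1724) added; 0.5hr RT; d2-cAMP and anti-cAMP-cryptate added; 1hr RT; 665/615 nm read.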

[16] = target: D(2) dopamine receptor (Homo sapiens) (UniProt P14416); assay: Dopamine D2 receptor (DRD2) small molecule agonists, cell-based qHTS assay (AID 1963594); further: nearly all actives have a fitted effect of over 35% in size
Method in brief: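 HEK293 cells stably expressing human DRD2, pre-treated with PDE inhibitor Ro20-1724 (0.1 mM final) and compound 10 min at room temperature, then stimulated with NKH477 (200nM […]) for 30 min. cAMP read by HTRF (665/620 nm).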

[17] = target: D(2) dopamine receptor (Homo sapiens) (UniProt P14416); assay: Dopamine D2 receptor (DRD2) small molecule antagonists, cell-based qHTS assay (AID 1963595; active means well fitted inhibition curve with a large enough effect in the signal ratio in the repeat runs, with a control signal flat; the % refers to the signal ratio)
Method in brief: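 Antagonism was scored as restored cAMP in HEK293-DRD2 cells. These cells were stimulated with 200 nM NKH477 and 12 nM quinpirole for 30 min at room temperature, in the presence of 0.1 mM Ro20-1724.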

[18] = p53 small molecule agonists, cell-based qHTS assay with rat liver microsomes: qHTS cell viability counter screen (AID 1963580); further: nearly all actives have a fitted effect of over 45% in size
Method in brief: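 Viability is assessed in parallel with the p53 reporter read: HCT-116 p53RE-bla cells receive compounds plus rat microsomes and NADPH (0.5 mg/mL final apiece), incubate 16 h at 37 C, and then CellTiter-Glo luminescence is recorded.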

[19] = target: Beta-2 adrenergic receptor (Homo sapiens) (UniProt P07550); assay: Adrenergic beta2 receptor (ADRB2) small molecule agonists, cell-based qHTS assay (AID 1963593);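 further: CHO cells stably overexpressing human ADRB2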
Method in brief: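 CHO cells stably over-expressing ADRB2 were plated overnight at 37C, then dosed with compounds plus a stimulation mix containing 100uM IBMX and 25uM Ro-20-1724 for 0.5hr at room temperature. cAMP was measured by HTRF competition, 1hr.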

[20] = p53 small molecule agonists, cell-based qHTS assay with rat liver microsomes (AID 1963578)
Method in brief: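 Read-out is beta-lactamase reporter fluorescence (LiveBLAzer, 2 h, room temperature, dark) in p53RE-bla cells treated 16 h at 37 C with compound, rat liver microsomes and NADPH, both 0.5 mg/mL final.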

Measured: Potency

Chain of D(2) dopamine receptor (Homo sapiens) (P14416 whole entry, looked up): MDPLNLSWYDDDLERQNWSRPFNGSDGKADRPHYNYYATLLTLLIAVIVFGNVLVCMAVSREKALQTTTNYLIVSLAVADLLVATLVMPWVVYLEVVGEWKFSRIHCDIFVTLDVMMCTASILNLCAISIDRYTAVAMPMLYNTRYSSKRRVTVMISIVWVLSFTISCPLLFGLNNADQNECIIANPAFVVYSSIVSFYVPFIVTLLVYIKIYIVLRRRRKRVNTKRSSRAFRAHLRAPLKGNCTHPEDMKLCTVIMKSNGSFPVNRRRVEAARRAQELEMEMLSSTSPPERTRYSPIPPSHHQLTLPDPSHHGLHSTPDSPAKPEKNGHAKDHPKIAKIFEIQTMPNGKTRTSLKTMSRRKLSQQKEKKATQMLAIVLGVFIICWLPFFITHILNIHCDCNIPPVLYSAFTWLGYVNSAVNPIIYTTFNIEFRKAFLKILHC
Chain of Muscarinic acetylcholine receptor M1 (Homo sapiens) (P11229 whole entry, looked up): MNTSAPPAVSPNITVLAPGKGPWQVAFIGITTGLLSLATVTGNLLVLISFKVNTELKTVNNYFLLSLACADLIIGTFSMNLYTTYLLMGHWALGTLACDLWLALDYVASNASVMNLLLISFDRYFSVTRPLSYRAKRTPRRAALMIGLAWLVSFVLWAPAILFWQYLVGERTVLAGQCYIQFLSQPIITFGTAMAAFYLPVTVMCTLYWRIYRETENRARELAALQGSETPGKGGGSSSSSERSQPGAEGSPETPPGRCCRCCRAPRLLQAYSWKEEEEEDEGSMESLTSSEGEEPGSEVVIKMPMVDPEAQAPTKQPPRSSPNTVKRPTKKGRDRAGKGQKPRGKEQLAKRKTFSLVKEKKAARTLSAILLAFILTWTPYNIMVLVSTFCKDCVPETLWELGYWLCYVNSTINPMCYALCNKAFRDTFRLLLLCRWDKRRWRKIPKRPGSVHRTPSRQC
Chain of Beta-2 adrenergic receptor (Homo sapiens) (P07550 whole entry, looked up): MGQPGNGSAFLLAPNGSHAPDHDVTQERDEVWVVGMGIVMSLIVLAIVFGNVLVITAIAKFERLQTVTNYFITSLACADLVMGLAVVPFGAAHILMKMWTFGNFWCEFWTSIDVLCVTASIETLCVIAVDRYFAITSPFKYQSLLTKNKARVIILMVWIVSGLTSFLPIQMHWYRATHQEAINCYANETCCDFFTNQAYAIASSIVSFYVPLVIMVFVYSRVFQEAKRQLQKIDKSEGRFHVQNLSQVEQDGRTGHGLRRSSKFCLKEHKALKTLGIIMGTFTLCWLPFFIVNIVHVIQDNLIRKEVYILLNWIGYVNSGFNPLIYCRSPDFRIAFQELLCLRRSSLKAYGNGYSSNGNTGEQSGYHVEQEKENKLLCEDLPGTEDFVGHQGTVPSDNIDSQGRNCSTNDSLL
Chain of KiSS-1 receptor (Homo sapiens) (Q969F8 whole entry, looked up): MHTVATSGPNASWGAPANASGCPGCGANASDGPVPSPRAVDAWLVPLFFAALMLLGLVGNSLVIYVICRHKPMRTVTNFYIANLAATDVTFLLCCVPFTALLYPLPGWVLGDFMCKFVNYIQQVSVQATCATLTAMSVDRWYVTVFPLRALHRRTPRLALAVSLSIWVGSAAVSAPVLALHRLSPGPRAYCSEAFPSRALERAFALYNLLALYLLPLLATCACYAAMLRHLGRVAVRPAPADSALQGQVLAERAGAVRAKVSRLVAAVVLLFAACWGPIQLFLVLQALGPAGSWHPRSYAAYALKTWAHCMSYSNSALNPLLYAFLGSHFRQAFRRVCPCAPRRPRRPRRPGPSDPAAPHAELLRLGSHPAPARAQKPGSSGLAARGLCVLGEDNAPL
Chain of 5-hydroxytryptamine receptor 2A (Homo sapiens) (P28223 whole entry, looked up): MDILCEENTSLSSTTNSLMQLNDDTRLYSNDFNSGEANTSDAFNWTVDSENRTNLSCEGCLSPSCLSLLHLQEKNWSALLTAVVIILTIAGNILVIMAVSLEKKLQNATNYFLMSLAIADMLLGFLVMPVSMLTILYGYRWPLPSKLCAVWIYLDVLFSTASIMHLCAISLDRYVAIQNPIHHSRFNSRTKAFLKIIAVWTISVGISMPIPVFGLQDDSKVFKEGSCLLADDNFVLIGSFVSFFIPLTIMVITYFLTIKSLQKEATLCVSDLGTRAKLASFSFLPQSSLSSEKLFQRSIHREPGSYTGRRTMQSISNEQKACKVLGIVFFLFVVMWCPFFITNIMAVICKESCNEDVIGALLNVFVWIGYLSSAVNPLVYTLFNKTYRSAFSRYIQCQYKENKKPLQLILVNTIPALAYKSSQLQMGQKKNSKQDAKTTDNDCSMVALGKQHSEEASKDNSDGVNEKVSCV
Chain of Gonadotropin-releasing hormone receptor (Homo sapiens) (P30968 whole entry, looked up): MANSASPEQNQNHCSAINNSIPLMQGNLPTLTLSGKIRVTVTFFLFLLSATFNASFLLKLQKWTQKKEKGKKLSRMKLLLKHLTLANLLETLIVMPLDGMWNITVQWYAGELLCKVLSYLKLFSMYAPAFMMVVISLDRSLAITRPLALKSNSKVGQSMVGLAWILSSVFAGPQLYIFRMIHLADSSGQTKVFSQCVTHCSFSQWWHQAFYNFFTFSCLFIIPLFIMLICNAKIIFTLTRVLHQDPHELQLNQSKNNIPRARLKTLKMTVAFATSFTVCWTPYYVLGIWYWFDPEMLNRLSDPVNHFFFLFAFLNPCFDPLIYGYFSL

O=[N+]([O-])c1ccccc1Nc1ccccc1
not listed: [18] | [19] | [20]
inactive: all other assays above

CC(C)CCOCCC(C)C
not listed: [6] | [17] | [20]
inactive: all other assays above

CCCCCCOC(=O)C(C)CC (configuration not stated)
not listed: [13] | [15]
inactive: all other assays above

CO/N=C(/C(=O)N[C@@H]1C(=O)N2C(C(=O)O)=C(COC(N)=O)CS[C@H]12)c1ccco1
not listed: [17]
inactive: all other assays above

O=C(O)C(S)C(S)C(=O)O (configuration not stated)
not listed: [19]
inactive: all other assays above

COC(=O)CCC(=O)O
not listed: [10]
inactive: all other assays above

C(=C\c1ccccc1)/c1ccccc1
not listed: [13] | [17]
inactive: all other assays above
